Source: PubChem BioAssay AID1851 (National Center for Advancing Translational Sciences (NCATS), 2009)
Several values for one entry are separate records, joined by “and”; a condition that tells them apart may be missing. Equal entries are not always repeated. The campaign covered roughly 16,000 compounds. About 5,800 (36%) were called active. Roughly 23% stayed inconclusive and do not appear here. The call rests on the fitted dose curve; in most records, active means well fitted curve in the direction sought with a large enough effect; inconclusive means small, poorly fitted or top-dose-only effect, or effect the other way; inactive means no such curve, though single readings can be large or run the other way. The list shows a part of the results. More than one record can exist for a structure, and the calls need not agree.

These compounds were tested against Cytochrome P450 2C19 (Homo sapiens) (UniProt P33261) (assay: Cytochrome panel assay with activity outcomes). Conditions: recombinant CYP, pro-luciferin dealkylation, luminescence, p450-cyp2c19; series mostly up to 57.1 µM.
Cytochrome P450 2C19 (Homo sapiens), sequence (P33261 whole entry, looked up): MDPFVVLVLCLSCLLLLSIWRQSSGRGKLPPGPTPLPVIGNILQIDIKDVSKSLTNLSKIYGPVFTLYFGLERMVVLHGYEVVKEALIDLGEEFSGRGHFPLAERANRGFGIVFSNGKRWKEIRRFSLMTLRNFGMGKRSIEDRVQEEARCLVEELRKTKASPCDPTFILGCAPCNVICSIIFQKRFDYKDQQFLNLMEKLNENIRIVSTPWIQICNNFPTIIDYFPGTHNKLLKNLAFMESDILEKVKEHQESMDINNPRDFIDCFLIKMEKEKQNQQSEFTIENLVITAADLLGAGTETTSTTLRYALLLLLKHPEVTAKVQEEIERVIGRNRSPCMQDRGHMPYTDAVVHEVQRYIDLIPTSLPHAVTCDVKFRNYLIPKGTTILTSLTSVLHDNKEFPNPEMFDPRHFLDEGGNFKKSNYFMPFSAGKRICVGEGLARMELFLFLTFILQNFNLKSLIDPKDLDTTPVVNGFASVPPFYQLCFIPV
On the % scale 0 is the no-effect control and ±100 the full control effect.

Structure (SMILES)	AC50	activity, negative = inhibition
CNC[C@H](O)c1ccc(O)cc1	inactive	
CCN1C[C@]2(COC(=O)c3ccccc3N3C(=O)C[C@H](C)C3=O)CC[C@H](OC)[C@@]34[C@@H]5C[C@H]6[C@H](OC)[C@H]5[C@](O)(C[C@@H]6OC)[C@@](O)([C@@H](OC)[C@@H]23)[C@@H]14	inactive	
Cc1nnc2ccc(-c3cccc(C(F)(F)F)c3)nn12	inactive	
Cc1ccc(N(C)C(=O)Oc2cccc3ccc(C)nc23)cc1	7.94 µM (active)	
CC(C)(C)C(=O)CP(=O)(O)O		34.5% [at 11.4 µM] (inactive)
CCS(=O)(=O)Nc1cccc(C(=C2CCCCC2)c2cnc[nH]2)c1	0.00794 µM (active)	
N[C@H](CP(=O)(O)O)C(=O)O	inactive	
NC(N)=Nc1ccc2[nH]c3c(c2c1)C[C@]1(O)[C@@H]2Cc4ccc(O)c5c4[C@]1(CCN2CC1CC1)[C@H]3O5	inactive	
CCCN(CCC)[C@@H]1CCc2cccc(O)c2C1	inactive	
CCCCN(CCCC)CCC(O)c1cc2c(Cl)cc(Cl)cc2c2cc(C(F)(F)F)ccc12 (stereo not given)		9.25% [at 25.6 µM] (inactive)
c1ccc(N2CCC3(CCNCC3)CC2)cc1	inactive	
Oc1ccc2c3c1O[C@H]1c4oc5ccccc5c4C[C@]4(O)[C@H](C2)N(CC2CC2)CC[C@@]314	inactive	
COc1ccc2c(c1)CN([C@H](C)[C@@H]1CC[C@@H]3[C@H]4CC[C@H]5C[C@@H](O)CC[C@@]5(C)[C@H]4CC[C@]31C)CO2	1 µM (active)	
N[C@H](CCC(=O)N[C@H](CSN=O)C(=O)NCC(=O)O)C(=O)O	1.58 µM (active)	
CC[C@H]1CN2CC[C@@H]1C[C@H]2[C@@H](O)c1ccnc2ccc(OC)cc12	inactive	
C[C@]12CC[C@H](O)C[C@@H]1CC[C@H]1[C@H]2CC[C@]2(C)C(=O)CC[C@@H]12	inactive	
CN1[C@@H]2CC[C@H]1CC(O[C@@H](c1ccccc1)c1ccc(Cl)cc1)C2 (stereo not given in full)	inactive	
O=c1cccc2n1CC1CNC[C@H]2C1	inactive	
c1ccc(CN2CCC3(CCNCC3)CC2)cc1	5.01 µM (active)	
C=C[C@H]1CN2CC[C@@H]1C[C@H]2[C@@H](O)c1ccnc2ccccc12	inactive	
O=C(O)c1ccccc1-c1c2cc(Br)c(=O)cc-2oc2[c]([Hg])c(O)c(Br)cc12	3.16 µM (active)	
NCC[C@H](O)C(=O)N[C@H]1C[C@@H](N)[C@@H](O[C@H]2O[C@@H](CN)[C@@H](O)[C@@H](O)[C@@H]2N)[C@@H](O[C@H]2O[C@@H](CO)[C@@H](O)[C@@H]2O)[C@@H]1O	inactive	
CC(C)(C)CC(=O)NC(=S)Nc1ccccc1C(F)(F)F	3.16 µM (active)	
CCN(CC)C(=O)N[C@@H]1C[C@H]2c3cccc4[nH]cc(c34)C[C@@H]2N(C)C1	inactive	

Structure (SMILES)	AC50	activity, negative = inhibition
CCOC(=O)c1[nH]c(C)c(C(=O)N2CCC3(CC2)OCCO3)c1C	5.01 µM (active)	
COc1ccc(C[C@@H]2NC[C@H](O)[C@@H]2OC(C)=O)cc1		27.1% [at 25.6 µM] (inactive)
Cc1nc2ccccc2c(=O)n1-n1cnnc1	inactive	
CC(C)(C)NC[C@H](O)c1cc(Cl)c(N)c(Cl)c1	inactive	
c1ccc(N2CC[C@@]3(CCCNC3)C2)nc1	inactive	
CCC(=O)Nc1ccc(N2CCN(CC)CC2)c(Cl)c1	inactive	
N[C@@]1(C(=O)O)CC[C@H](C(=O)O)C1	inactive	
CCc1ccccc1NC(=S)NC1CC2CCC(C1)N2Cc1ccco1 (stereo not given)	inactive	
C=C(CC1(C(C)NP(=O)(c2ccccc2)c2ccccc2)CC1)c1ccccc1 (stereo not given)	10 µM (active)	
C[C@@]12CC[C@@H]3[C@H](CCC4=CC(=O)CC[C@]43C)[C@@H]1CC[C@@H]2C(=O)Cn1cnc2c(=S)nc[nH]c21		-3.21% [at 11.4 µM] (inactive)
S=C=Nc1cccc(C2(N3CCCCC3)CCCCC2)c1	inactive	
c1cc(CN2CCC3(CCNCC3)CC2)ccn1	inactive	
COC(=O)[C@@H]1[C@@H]2C[C@H]3c4[nH]c5cc(OC)ccc5c4CCN3C[C@@H]2C[C@H](OC(=O)/C=C\c2cc(OC)c(OC)c(OC)c2)[C@H]1OC		9.48% [at 25.6 µM] (inactive)
C1C[C@@H]2CN(CCCN3CCOCC3)[C@@H](C1)O2		-1.65% [at 11.4 µM] (inactive)
CCCCCC[C@H]1C(=O)O[C@H](C)[C@H](NC(=O)c2cccc(NC=O)c2O)C(=O)O[C@@H](C)[C@H]1OC(=O)CC(C)C		-28% [at 25.6 µM] (inactive)
Nc1nc(OCc2ccccc2)c2[nH]cnc2n1	6.31 µM (active)	
CCOC(=O)c1ncn2c1CN(C)C(=O)c1cc(F)ccc1-2	1.58 µM (active)	
N#Cc1ccc(CN2CC[C@@]3(CCCN(C(=O)Oc4ccccc4)C3)C2)cc1	inactive	
CCCn1c(=O)c2[nH]c(C3CCCC3)nc2n(CCCOC(=O)c2ccc(S(=O)(=O)F)cc2)c1=O	inactive	
CCOc1ccc(C2C(C#N)=C(N)Oc3c2c(=O)oc2ccccc32)cc1 (stereo not given)	5.62 µM (active)	
O=S1(=O)N(CCN2CC=C(c3c[nH]c4cc(F)ccc34)CC2)c2cccc3c2N1CCC3	6.31 µM (active)	
CN1[C@@H]2CC[C@H]1CC(OC(=O)c1cc(Cl)cc(Cl)c1)C2 (stereo not given in full)	inactive	
c1ccc(C2CC2)c(OCC2=NCCN2)c1	inactive	
Oc1ccc2c3c1O[C@H]1c4[nH]c5ccccc5c4C[C@]4(O)[C@H](C2)N(CC2CC2)CC[C@@]314	10 µM (active)	

Structure (SMILES)	AC50	activity, negative = inhibition
C[C@@H]1O[C@H](OC2[C@@H](O)[C@H](O)C(O)[C@H](O)[C@H]2O)[C@@H](N)C[C@@H]1N=C(N)C(=O)O (stereo not given in full)		19% [at 11.4 µM] (inactive)
COc1ccc(C[C@H]2NC[C@H](O)[C@@H]2OC(C)=O)cc1	3.16 µM (active)	
c1ccc([C@H]2CNCc3ccccc32)cc1	inactive	
CC1=NCCc2c1[nH]c1cc(O)ccc21	inactive	
COC(=O)c1cc2c(cn1)[nH]c1ccccc12	3.98 µM (active)	
CC(=O)NCCc1c[nH]c2ccccc12	10 µM (active)	
CN(C)c1ccc(NC(=O)CN2C(=O)CN=C(c3ccccc3)c3ccccc32)cc1	2.24 µM (active)	
CC1=CC(=O)C2=C(C)C[C@@H](O)[C@@H]3[C@@H](OC(=O)[C@H]3C)[C@H]12	inactive	
NO	inactive	
CCCn1c(C)c(C(=O)c2cccc3ccccc23)c2ccccc21	10 µM (active)	
COC(=O)[C@H]1[C@H](c2ccccc2)C(=O)[C@@]2(O)c3ccccc3O[C@@]12c1ccccc1		-15.7% [at 11.4 µM] (inactive)
N[C@@H](Cn1oc(=O)[nH]c1=O)C(=O)O	inactive	
CC(=O)[C@@H]1CC[C@@H]2[C@@H]3CC=C4C[C@H](OS(=O)(=O)O)CC[C@@]4(C)[C@H]3CC[C@]21C	inactive	
C=C1[C@@H]2CC[C@H]3[C@@]4(C)C[C@@H](O[C@@H]5O[C@H](CO)[C@H](OS(=O)(=O)O)[C@@H](OS(=O)(=O)O)[C@@H]5OC(=O)CC(C)C)C[C@@H](C(=O)O)[C@H]4CC[C@@]3(C2)[C@H]1O	inactive	
CN(C)C=C1C(=O)N(C2CCCCC2)C(=O)N(C2CCCCC2)C1=O	20 µM (active)	
COc1ccc(C(=O)OC2C[C@H]3CC[C@@H](C2)N3C)cc1OC (stereo not given in full)		-8.31% [at 25.6 µM] (inactive)
C[N+]1(C)CCO[C@](O)(c2ccc(-c3ccc([C@]4(O)C[N+](C)(C)CCO4)cc3)cc2)C1	inactive	
N[C@@H](Cn1ccc(=O)n(Cc2ccc(C(=O)O)cc2)c1=O)C(=O)O	inactive	
O=C(O)CN1CCN(CC(=O)O)CC(=O)[O][Hg][O]C(=O)C1	0.794 µM (active)	
Cc1ccc(NC(=[OH+])c2cc3ccccc3cc2O)c(C)c1.Cc1ccc(NC(=[OH+])c2cc3ccccc3cc2O)c(C)c1.[Ni]	2 µM (active)	
CCCCC/C=C\C/C=C\C/C=C\C/C=C\CCCC(=O)NCC(=O)O	inactive	
CC[N+](CC)(CC)CCOc1cccc(OCC[N+](CC)(CC)CC)c1OCC[N+](CC)(CC)CC	inactive	
CC1=C2[C@@H]3OC(=O)[C@@H](C)[C@@H]3CC[C@]2(C)C=CC1=O	inactive	
COC(=O)[C@H]1C(=O)c2ccccc2O[C@@](C(=O)OC)(c2ccccc2)[C@@H]1c1ccccc1		-43% [at 11.4 µM] (inactive)

Structure (SMILES)	AC50	activity, negative = inhibition
C=C[C@]12CN(C)[C@H]3C1[C@@]1(C(=O)Nc4ccccc41)[C@H]1C[C@H]2[C@H]3CO1		12.4% [at 25.6 µM] (inactive)
O=[As](O)(O)c1ccc(N=Nc2ccc(O)cc2)cc1		-12.7% [at 11.4 µM] (inactive)
Cc1[nH]c2ccc(O)cc2c1CCN	inactive and 7.94 µM (active)	
O=S(=O)(NCCO)c1cc[c]([Sb](=[O])([OH])[OH])cc1		14.4% [at 11.4 µM] (inactive)
Cc1o[nH]c(=O)c1C[C@@H](N)C(=O)O	inactive	
NCCc1ccc(S(=O)(=O)O)cc1[N+](=O)[O-]		-6.86% [at 11.4 µM] (inactive)
CC(=O)c1ccc2c(c1)N(CCCN(C)C)c1ccccc1S2	inactive	
CCCC(CCC)C(=O)O	inactive	
Clc1ccccc1-c1cncnc1NCCc1cnc[nH]1	0.0126 µM (active)	
O=[N+]([O-])O[C@H]1CO[C@H]2[C@H]1OC[C@@H]2O[N+](=O)[O-]	inactive	
C[C@@]12CC[C@@H]3[C@@H](CC[C@H]4C[C@@H](O)CC[C@]43C)[C@H]1CC[C@@H]2c1cc(C(F)(F)F)n[nH]1	2.51 µM (active)	
CC(C)C12CN3CC(C(C)C)(CN(C1)C3c1cccnc1)C2=O (stereo not given)	14.1 µM (active)	
Cn1c[n+](C)cc1C(O)c1ccccc1 (stereo not given)	inactive	
Fc1ccc(CCNCc2ccc(Cl)c(Cl)c2)cc1	0.316 µM (active)	
COc1ccc2c(c1)C13CCCC[C@@H]1C(C2)N(C)CC3 (stereo not given in full)		21.6% [at 25.6 µM] (inactive)
CCN=C=NCCCN(C)C		27.1% [at 11.4 µM] (inactive)
Nc1nnnn1CCO		28.1% [at 11.4 µM] (inactive)
CCN1C[C@]2(COC)CC[C@H](O)[C@@]34[C@@H]5C[C@H]6[C@@H](OC)[C@H]5[C@](O)(C[C@@H]6OC)[C@@](O)([C@@H](OC)[C@H]23)[C@@H]14	inactive	
N[C@@H]1C=CC=C(C(=O)O)C1	inactive	
CC(C)COC(=O)OCN1C(=O)CN(CCN2CC(=O)N(COC(=O)OCC(C)C)C(=O)C2)CC1=O	inactive	
CCCCN1C(=O)/C(=C\c2ccco2)C(=O)N(CCc2ccccc2)C1=O	10 µM (active)	
CC[C@]1(C2=NCCN2)Cc2ccccc2O1	inactive	
CCCN(CCC)C(=O)Cc1c(-c2ccc(Cl)cc2)nc2c(Cl)cc(Cl)cn12	inactive	
